# Compound activity deposited in PubChem BioAssay by The Scripps Research Institute Molecular Screening Center.
# TEAD-YAP block – TEAD-YAP interaction inhibition; HEK-TIYL cells, TEAD-Gal4/YAP UAS-luciferase luminescence; inhibition, % at 9.12 µM; hit rate 1.4% among 640,000; in the data active means inhibition above about 32%;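 further: 0% = median of test compound wells and 100% = reference inhibitor wells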
# MITF primary – blocks human microphthalmia-associated transcription factor. O75030. AlphaScreen MITF homodimerization, bead proximity signal. inhibition, % at 2.6 µM. hit rate 0.91% among 650,000. AID 1259374; in the data active means inhibition above about 50%;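 further: 0% = vehicle wells with protein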
# FBW7 act – human FBW7 E3 ligase activation, primary screen. Q969H0. hit rate 0.13% among 650,000. AlphaScreen FBW7–phospho-cyclin E peptide binding, activator screen. AID 1259310. normalized activity (activation), % at 26.1 µM; in the data active means normalized activity above about 1.9%;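 further: purified mutant Fbw7 with reduced substrate affinity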
# GPR151 ag – activators of human GPR151; activation, % at 11.2 µM; hit rate 1% among 650,000; PathHunter beta-arrestin GPR151 cells, luminescence; Q8TDV0; in the data active means activation above about 4.9%;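 further: 0% = median of compound wells and 100% = cells with positive control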
# Target sequence (Q8TDV0 whole entry, looked up): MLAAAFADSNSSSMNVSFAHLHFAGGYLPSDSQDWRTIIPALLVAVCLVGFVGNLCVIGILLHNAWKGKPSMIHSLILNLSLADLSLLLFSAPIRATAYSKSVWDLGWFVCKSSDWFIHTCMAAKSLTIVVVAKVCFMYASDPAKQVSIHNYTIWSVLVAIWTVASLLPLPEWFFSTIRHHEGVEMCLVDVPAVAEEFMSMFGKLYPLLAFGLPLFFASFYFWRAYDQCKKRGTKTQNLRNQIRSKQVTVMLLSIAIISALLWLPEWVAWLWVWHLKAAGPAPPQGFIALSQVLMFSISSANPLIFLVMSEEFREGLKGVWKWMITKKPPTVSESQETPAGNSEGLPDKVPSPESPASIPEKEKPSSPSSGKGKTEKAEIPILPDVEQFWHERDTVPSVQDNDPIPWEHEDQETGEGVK
# The depositor's hits bear a star; . = not tested or not shown. Most compounds without a hit are left out; they make up all but 3.5% or so of the library.
SMILES,TEAD-YAP block,MITF primary,FBW7 act,GPR151 ag
O=C(c1nc2ccccn2c1CN1CCN(c2ccccc2F)CC1)N1CCCC1,-1,5,0,0
Cc1ncc(CO)c(/C=N/NC(=O)CCCOc2ccc(Cl)cc2Cl)c1O,55*,9,0,1
c1ccc(CCSc2nnnn2-c2ccccc2)cc1,-47,1,0,0
CCOC(=O)c1cc2cccc(NS(=O)(=O)c3ccc(C)cc3)c2[nH]1,39*,5,0,0
CCc1ccc(C(=O)COC(=O)c2ccccc2[N+](=O)[O-])cc1,55*,13,1,-2
CC(=O)N(C1=C(Nc2ccccc2)C(=O)c2ccccc2C1=O)c1ccccc1,9,21,0,-2
O=C(CSc1nnc(-c2cccc(Br)c2)o1)c1ccc2c(c1)CCCC2,4,18,0,1
CCCCCn1c(SCC(=O)C(C)(C)C)nc2cc(C(=O)N3CCCCC3)ccc2c1=O,11,14,0,2
CN1CCN(CCc2cn[nH]c2-c2ccc(F)cc2)CC1,6,3,0,0
Cc1ccc(C(=O)Nc2nc3ccccc3n2C)cc1,41*,16,0,-3
COc1ccc(-c2nc(NCCCN3CCCC3=O)c3ncn(-c4ccccc4)c3n2)cc1,20,10,0,3
Cn1c(SCC(N)=O)nnc1-c1sc2cc(Cl)ccc2c1Cl,-7,-2,0,0
COc1ccccc1CN/C(C)=C(/C#N)C(=O)NCc1ccccc1,-9,10,0,0
Cc1c(N)cccc1-c1nc2ccccc2s1,35*,0,0,-2
C=CS(=O)(=O)c1ccc(C(C)(C)C)cc1,68*,19,0,3
O=S(=O)(c1ccccc1)N1CCC(O)(CSc2ccc(Cl)cc2)CC1,39*,5,0,0
COc1ccccc1C(=O)Nc1ccc2nc(SCC(=O)NCc3ccccc3)sc2c1,52*,1,0,1
Cn1nccc1Nc1nc(NCCCN2CCCC2=O)c2ncn(-c3ccsc3)c2n1,17,9,0,1
CN(C)c1ccc2c3c(cccc13)C(=O)N(CCO)C2=O,-20,-4,0,-1
Cc1cc(N2CCCC2)nc(Nc2ccc(NS(=O)(=O)c3cccc(F)c3)cc2)n1,54*,-3,0,-1
O=C(Nc1ccc(-c2ccc3nnc(-c4ccncc4)n3n2)cc1)c1ccc(Cl)cc1,8,8,0,2
CCOC(=O)C1CCCCN1C(=O)Cn1cc(NC(=O)c2ccccc2)cn1 (stereo not given),-7,-1,0,0
Cc1ccc2ncnc(NC3CCCCC3)c2c1,37*,32,0,-1
CC1=Nc2cc(C(=O)NCCN(C)C)ccc2Sc2ccc(Br)cc21,60*,10,0,-1
N#C/C(=C\c1ccc(OCC(=O)NCC2CCCO2)cc1)C(=O)NCCc1ccccc1 (stereo not given),0,8,2.0*,0
SMILES,TEAD-YAP block,MITF primary,FBW7 act,GPR151 ag
CCOc1cc(-c2nnc(SCC(=O)NCc3ccccc3)nc2-c2ccc(OC)c(OCC)c2)ccc1OC,52*,13,0,0
c1ccc(N=C2NN=C(c3ccccc3)CS2)cc1,-36,-7,0,1
COc1ccc(OCc2n(CC(=O)OC3CC(C)CCC3C(C)C)c3ccccc3[n+]2C)cc1 (stereo not given),41*,8,0,1
Nc1ccc(S(=O)(=O)Nc2nccc(C(F)(F)F)n2)cc1,5,2,0,0
O=C1NC(=S)S/C1=C/c1ccc[nH]1,49*,13,0,0
CCOc1ccc(CSc2n[nH]c(C)n2)cc1,88*,5,0,-4
CCc1cccc(C)c1NC(=S)N(CCN1CCCCCC1)Cc1ccco1,7,7,3.2*,-2
CC(=O)c1c(C)[nH]c(C(=O)CN2C(=O)c3ccccc3S2(=O)=O)c1C,41*,16,0,-1
COc1ccc(-c2nc(C(N)=O)c3[nH]c(=O)n(-c4cccc(C)c4)c3n2)cc1O,64*,11,0,-1
O=C(NNS(=O)(=O)c1ccccc1)c1[nH]c2ccccc2c1Cl,-9,-11,0,-1
CCOc1ccc(S(=O)(=O)N2c3ccc(C)cc3C(C)=CC2(C)C)cc1,64*,-5,0,1
Cc1cc(C)nc(Nc2ccc(Nc3ccccc3)cc2)n1,33*,7,0,-2
CC(=O)c1ccc(-n2c(=O)c(C#N)cc3c(=O)n4ccccc4nc32)cc1,-5,8,0,0
CC1=C(C#N)C(=O)NC(=O)/C1=C\c1ccc(-c2ccc(C(=O)O)c(Cl)c2)o1,6,58*,0,0
CC(C)n1cnc2c(Nc3ccc(N4CCOCC4)cc3)nc(Nc3cnccn3)nc21,32*,1,0,1
CC(C)N1CCN(Cc2cccn2-c2cccnc2)CC1CCO (stereo not given),-5,2,0,-1
N#C/C(=C\c1cc([N+](=O)[O-])ccc1Cl)c1nn(-c2ccccc2)c(N)c1C#N,-7,-2,0,0
COc1cc([N+](=O)[O-])ccc1N/C=C/C(=O)c1ccc(C)o1,35*,1,0,2
COc1ccc2c(c1)OC1(C)CC2C(S(=O)(=O)c2ccc(C)cc2)C(=O)N1C (stereo not given),-3,4,0,1
COc1ccccc1N1CCN(C(=O)c2cccc(Br)c2)CC1,36*,19,0,0
CCN1CCN(c2ncnc3c(-c4ccc(OC)cc4)nsc23)CC1,-55,12,0,-1
CCC(=O)c1ccc(OCCN2CCCCC2)cc1,-10,-9,0,0
Cc1c(C(=O)Nc2ccc(F)cc2Cl)sc2ncnc(N3CCCCC3C)c12 (stereo not given),1,0,0,0
O=C1Cc2ccccc2N1C1CCN(CC(O)COc2ccccc2)CC1 (stereo not given),36*,1,0,1
COc1ccc(/C=N/NC(=O)C(=O)Nc2cccc(C(F)(F)F)c2)c(OC)c1,-8,-2,0,0
SMILES,TEAD-YAP block,MITF primary,FBW7 act,GPR151 ag
C/C(=C\C(=O)O)C(=O)Nc1ccc(N2CCOCC2)cc1,1,53*,0,-1
Cc1ccc2c(c1)N(C(=O)N1CCC(C(=O)N3CCCCCC3)CC1)CCO2,1,5,1,-2
COc1ccc(C(=O)Nn2c(SCC(=O)Nc3ccc(C)cc3)nc3ccccc3c2=O)cc1,88*,-5,0,-1
COCCN=c1scc(-c2ccccc2)n1/N=C1\CCc2ccccc21,72*,13,0,2
O=C(O)c1ccccc1Nc1c([N+](=O)[O-])ccc2nonc12,-3,8,0,0
O=C(NCC(c1cccs1)S(=O)(=O)c1ccc(F)cc1)c1ccccc1 (stereo not given),0,-1,0,0
